About 2,000 (36%) of roughly 5,500 compounds were called active. Inconclusive results (about 18%) are left out. The list shows a part of the results. Unmarked numbers belong to inactive results. Rule as the data show it: active = normalized growth mostly below about 0.91 (no sharp cut-off); inconclusive = no clear call, values can overlap the other calls; inactive = mostly above about 0.92.
Assay: chemical genetic growth profiling, strain panel (AID 1159580);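 also: tested at 20 µM; growth read once vehicle control cultures reached saturation at 30 °C; 1 = growth at the plate median or of vehicle wells; lower values mean less growth of the strain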
Conditions: S. cerevisiae deletion strains, growth OD
[1] = locus YAL040C, strain CLN3, active compounds read low
[2] = locus YCL061C, strain MRC1 (second series), active compounds read low
[3] = locus YDR363W, strain ESC2, active compounds read low
[4] = locus YER002W, strain NOP16, active compounds read low
[5] = locus YMR307W, strain GAS1, active compounds read low
[6] = locus YNL175C, strain NOP13, active compounds read low
[7] = locus YNL197C, strain WHI3, active compounds read low
[8] = locus YNL224C, strain SQS1, active compounds read low
[9] = locus YNL322C, strain KRE1, active compounds read low
[10] = locus YOR083W, strain WHI5 (second series), active compounds read low

CCCN1CC[C@@H]2c3cc(O)ccc3CC[C@@H]21
normalized growth [1]: 1.02
normalized growth [2]: 1.01
normalized growth [3]: 1.01
normalized growth [4]: 1.01
normalized growth [5]: 1
normalized growth (locus YNL153C, strain GIM3, active compounds read low): 1.04
normalized growth [6]: 1.01
normalized growth [7]: 1.01
normalized growth [8]: 1.02
normalized growth [9]: 1.01
normalized growth [10]: 1.01

CCCN1CCc2cc(O)cc3c2[C@H]1Cc1ccc(O)c(O)c1-3
normalized growth [1]: 1.03
normalized growth [2]: 0.779 (active)
normalized growth [3]: 0.922
normalized growth [4]: 1.01
normalized growth [5]: 0.771 (active)
normalized growth [6]: 1.01
normalized growth [7]: 0.983
normalized growth [8]: 1.01
normalized growth [9]: 0.654 (active)
normalized growth [10]: 0.926
normalized growth (locus YPL055C, strain LGE1, active compounds read low): 0.553 (active)
